Data as given in PubChem BioAssay AID1159580 (chemical genetic matrix, 2015).
Several values for one entry are separate records, joined by “and”; a condition that tells them apart may be missing. Equal entries are not always repeated. Among all 5,500 compounds or so, about 2,000 (36%) were called active. About 18% were inconclusive and are not listed. Cut-off read from the data, not from the text of the source: active = normalized growth mostly below about 0.91 (no sharp cut-off); inconclusive = no clear call, values can overlap the other calls; inactive = mostly above about 0.92. The list shows a part of the results.

Test: chemical genetic growth profiling, strain panel (AID 1159580);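 note: tested at 20 µM; growth read once vehicle control cultures reached saturation at 30 °C; 1 = growth at the plate median or of vehicle wells; lower values mean less growth of the strain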
Conditions: S. cerevisiae deletion strains, growth OD

Measured: normalized growth

COc1ccc([C@@H](C)C(=O)c2ccc(O)cc2O)cc1
active: locus YDR137W, strain rgp1, stronger effect = lower value 0.797 | locus YGL086W, strain mad1, stronger effect = lower value 0.921 | locus YKR001C, strain vps1, stronger effect = lower value 0.798 | locus YLR039C, strain RIC1, stronger effect = lower value 1.57 [resistant] | locus YLR262C, strain YPT6 (second series), stronger effect = lower value 0.788 | locus YLR330W, strain CHS5, stronger effect = lower value 0.888 | locus YLR418C, strain cdc73, stronger effect = lower value 0.796 | locus YNL307C, strain MCK1, stronger effect = lower value 0.761 | locus YOL147C, strain pex11, stronger effect = lower value 0.931 | locus YOR184W, strain ser1, stronger effect = lower value 0.866 | locus YOR270C, strain vph1, stronger effect = lower value 0.737 | locus YPR163C, strain tif3, stronger effect = lower value 0.86
inactive: locus YAL021C, strain ccr4, stronger effect = lower value 0.987 | locus YAL026C, strain drs2, stronger effect = lower value 0.969 | locus YAL030W, strain snc1, stronger effect = lower value 0.983 | locus YBL061C, strain skt5, stronger effect = lower value 0.976 | locus YBR009C, strain hhf1, stronger effect = lower value 0.962 | locus YBR021W, strain FUR4, stronger effect = lower value 0.996 | locus YBR023C, strain chs3, stronger effect = lower value 0.974 | locus YBR171W, strain sec66, stronger effect = lower value 0.95 | locus YBR229C, strain ROT2, stronger effect = lower value 0.982 | locus YBR231C, strain swc5, stronger effect = lower value 0.983 | locus YBR279W, strain paf1, stronger effect = lower value 0.978 | locus YCL011C, strain gbp2, stronger effect = lower value 0.987 | locus YCL016C, strain dcc1, stronger effect = lower value 0.985 | locus YCL029C, strain bik1, stronger effect = lower value 0.96 | locus YCL061C, strain MRC1, stronger effect = lower value 0.994 | locus YCL069W, strain vba3, stronger effect = lower value 0.955 | locus YCR088W, strain abp1, stronger effect = lower value 0.967 | locus YDL005C, strain med2, stronger effect = lower value 0.969 | locus YDL035C, strain GPR1, stronger effect = lower value 0.98 | locus YDL040C, strain nat1, stronger effect = lower value 0.97 | locus YDL074C, strain BRE1, stronger effect = lower value 0.927 | locus YDL101C, strain DUN1, stronger effect = lower value 0.955 | locus YDL185W, strain tfp1, stronger effect = lower value 0.959 | locus YDL192W, strain arf1, stronger effect = lower value 0.931 | locus YDR001C, strain nth1, stronger effect = lower value 0.979 | locus YDR069C, strain doa4, stronger effect = lower value 0.965 | locus YDR101C, strain arx1, stronger effect = lower value 0.961 | locus YDR159W, strain sac3, stronger effect = lower value 0.969 | locus YDR162C, strain NBP2, stronger effect = lower value 0.937 | locus YDR195W, strain ref2 1.11 | locus YDR297W, strain sur2, stronger effect = lower value 0.994 | locus YDR318W, strain mcm21, stronger effect = lower value 0.93 | locus YDR334W, strain swr1, stronger effect = lower value 0.957 | locus YDR335W, strain msn5, stronger effect = lower value 0.968 | locus YDR388W, stronger effect = lower value 0.969 | locus YDR392W, strain spt3, stronger effect = lower value 0.749 | locus YDR502C, strain sam2, stronger effect = lower value 0.931 | locus YEL003W, strain gim4, stronger effect = lower value 0.962 | locus YEL037C, strain rad23, stronger effect = lower value 0.966 | locus YEL061C, strain CIN8 (second series), stronger effect = lower value 0.957 | locus YER015W, strain faa2, stronger effect = lower value 0.986 | locus YER016W, strain bim1, stronger effect = lower value 0.973 | locus YER110C, stronger effect = lower value 0.969 | locus YER111C, strain swi4, stronger effect = lower value 0.965 | locus YER155C, strain BEM2 (second series), stronger effect = lower value 0.952 | locus YER155C, strain BEM2, stronger effect = lower value 0.971 | locus YER167W, strain BCK2, stronger effect = lower value 0.973 | locus YFR010W, strain ubp6, stronger effect = lower value 0.979 | locus YGL078C, strain dbp3, stronger effect = lower value 0.981 | locus YGL167C, strain pmr1, stronger effect = lower value 0.96 | locus YGL173C, strain kem1, stronger effect = lower value 0.959 | locus YGL227W, strain vid30, stronger effect = lower value 0.983 | locus YGL240W, strain doc1, stronger effect = lower value 0.991 | locus YGL248W, strain PDE1, stronger effect = lower value 0.939 | locus YGL253W, strain hxk2, stronger effect = lower value 0.976 | locus YGR135W, strain pre9, stronger effect = lower value 0.948 | locus YGR252W, strain gcn5, stronger effect = lower value 0.92 | locus YHR013C, strain ard1, stronger effect = lower value 0.944 | locus YHR027C, strain rpn1, stronger effect = lower value 0.964 | locus YHR030C, strain SLT2, stronger effect = lower value 0.991 and 0.996 | locus YHR079C, strain IRE1 (second series), stronger effect = lower value 0.971 | locus YHR079C, strain IRE1, stronger effect = lower value 0.978 | locus YHR094C, strain hxt1, stronger effect = lower value 0.977 | locus YHR129C, strain ARP1, stronger effect = lower value 0.959 | locus YHR142W, strain chs7, stronger effect = lower value 0.929 | locus YHR200W, strain rpn10, stronger effect = lower value 0.982 | locus YIL066C, strain RNR3, stronger effect = lower value 0.961 | locus YIL073C, strain SPO22, stronger effect = lower value 0.955 | locus YIL125W, strain kgd1, stronger effect = lower value 0.98 | locus YIR030C, strain dcg1, stronger effect = lower value 0.973 | locus YJL092W, strain hpr5, stronger effect = lower value 0.978 | locus YJL095W, strain BCK1 (second series), stronger effect = lower value 0.987 | locus YJL095W, strain BCK1, stronger effect = lower value 0.864 and 0.977 | locus YJL115W, strain asf1, stronger effect = lower value 0.98 | locus YJL129C, strain trk1, stronger effect = lower value 0.878 | locus YJL134W, strain LCB3, stronger effect = lower value 0.989 | locus YJL154C, strain vps35, stronger effect = lower value 0.955 | locus YJL164C, strain tpk1, stronger effect = lower value 0.965 | locus YJL166W, strain qcr8, stronger effect = lower value 0.965 | locus YJL168C, strain set2, stronger effect = lower value 0.97 | locus YJL187C, strain SWE1 (second series), stronger effect = lower value 0.953 | locus YJL187C, strain SWE1, stronger effect = lower value 0.97 | locus YJR043C, strain POL32, stronger effect = lower value 1.03 | locus YJR066W, strain TOR1, stronger effect = lower value 0.873 | locus YKL009W, strain mrt4, stronger effect = lower value 0.963 | locus YKL068W, stronger effect = lower value 0.974 | locus YKL085W, strain MDH1 (second series), stronger effect = lower value 0.97 | locus YKL085W, strain MDH1, stronger effect = lower value 0.97 | locus YKL160W, strain elf1, stronger effect = lower value 0.975 | locus YKR026C, strain gcn3, stronger effect = lower value 0.97 | locus YKR091W, strain srl3, stronger effect = lower value 0.981 | locus YLL001W, strain dnm1, stronger effect = lower value 0.966 | locus YLL026W, stronger effect = lower value 0.988 | locus YLL041C, strain sdh2, stronger effect = lower value 0.953 | locus YLR027C, strain aat2, stronger effect = lower value 0.991 | locus YLR058C, strain SHM2, stronger effect = lower value 0.977 | locus YLR102C, strain apc9, stronger effect = lower value 0.969 | locus YLR113W, strain HOG1, stronger effect = lower value 1.01 | locus YLR221C, strain rsa3, stronger effect = lower value 0.971 | locus YLR258W, strain gsy2, stronger effect = lower value 0.954 | locus YLR262C, strain YPT6, stronger effect = lower value 0.738 | locus YLR268W, strain sec22, stronger effect = lower value 0.968 | locus YLR320W, strain mms22, stronger effect = lower value 0.895 | locus YLR342W, strain FKS1, stronger effect = lower value 0.96 | locus YLR357W, strain rsc2, stronger effect = lower value 1.03 | locus YLR370C, strain arc18, stronger effect = lower value 0.974 | locus YLR371W, strain rom2, stronger effect = lower value 0.921 | locus YLR384C, strain iki3, stronger effect = lower value 0.982 | locus YML016C, strain PPZ1, stronger effect = lower value 0.981 | locus YML032C, strain rad52, stronger effect = lower value 0.919 | locus YML120C, strain ndi1, stronger effect = lower value 0.976 | locus YML124C, strain tub3, stronger effect = lower value 0.968 | locus YMR058W, strain fet3, stronger effect = lower value 0.979 | locus YMR078C, strain ctf18, stronger effect = lower value 0.955 | locus YMR125W, strain sto1, stronger effect = lower value 0.961 | locus YMR129W, stronger effect = lower value 0.983 | locus YMR205C, strain PFK2, stronger effect = lower value 0.914 | locus YMR223W, strain ubp8, stronger effect = lower value 0.944 | locus YMR231W, strain pep5, stronger effect = lower value 0.972 | locus YMR307W, strain GAS1, stronger effect = lower value 0.692 | locus YNL067W, strain RPL9B, stronger effect = lower value 0.967 | locus YNL071W, strain lat1, stronger effect = lower value 0.948 | locus YNL153C, strain GIM3, stronger effect = lower value 0.953 | locus YNL183C, strain NPR1, stronger effect = lower value 0.915 | locus YNL209W, strain ssb2, stronger effect = lower value 0.975 | locus YNL233W, strain BNI4, stronger effect = lower value 0.934 | locus YNL248C, strain rpa49, stronger effect = lower value 0.976 | locus YNL250W, strain rad50, stronger effect = lower value 1.01 | locus YNL271C, strain bni1, stronger effect = lower value 0.975 | locus YNL298W, strain CLA4, stronger effect = lower value 0.945 | locus YNL322C, strain KRE1 (second series), stronger effect = lower value 0.986 | locus YNR049C, strain mso1, stronger effect = lower value 0.963 | locus YNR052C, strain pop2, stronger effect = lower value 0.943 | locus YOL012C, strain htz1 1.31 | locus YOR001W, strain rrp6, stronger effect = lower value 0.953 | locus YOR061W, strain CKA2, stronger effect = lower value 0.999 | locus YOR069W, strain VPS5, stronger effect = lower value 0.974 | locus YOR070C, strain gyp1, stronger effect = lower value 0.987 | locus YOR080W, strain dia2, stronger effect = lower value 0.975 | locus YOR083W, strain WHI5, stronger effect = lower value 0.973 | locus YOR106W, strain vam3, stronger effect = lower value 0.97 | locus YOR136W, strain idh2, stronger effect = lower value 0.967 | locus YOR144C, strain elg1, stronger effect = lower value 0.961 | locus YOR231W, strain MKK1, stronger effect = lower value 0.953 | locus YOR265W, strain rbl2, stronger effect = lower value 0.969 | locus YOR290C, strain snf2, stronger effect = lower value 0.982 | locus YOR316C, strain cot1, stronger effect = lower value 0.979 | locus YPL051W, strain arl3, stronger effect = lower value 0.975 | locus YPL078C, strain atp4, stronger effect = lower value 0.958 | locus YPL106C, strain sse1, stronger effect = lower value 1.02 | locus YPL240C, strain hsp82, stronger effect = lower value 0.965 | locus YPL241C, strain CIN2, stronger effect = lower value 0.971 | locus YPL256C, strain CLN2, stronger effect = lower value 0.969 | locus YPR119W, strain clb2, stronger effect = lower value 0.966 | locus YPR141C, strain kar3, stronger effect = lower value 0.98 | locus YPR167C, strain met16, stronger effect = lower value 0.965 | strain wtn01, stronger effect = lower value 0.94
